Experimental findings from PubChem BioAssay AID651593 (National Center for Advancing Translational Sciences (NCATS), 2012) are described below.

Out of some 1,100 compounds screened, about 860 (78%) were called active. Roughly 19% stayed inconclusive and do not appear here. Calls come from the whole dose curve; as a rule, active = well fitted activation curve with a large enough effect; inconclusive = small, poorly fitted or top-dose-only effect; inactive = flat fitted curve, though single readings scatter. So high a share suggests a set chosen from earlier hits. This is one part of the list.
Potency is the fitted concentration of half-maximal effect.

This test in a line: qHTS of Nrf2 Activators: Hit Validation in Primary Assay. Note: nearly all actives have a fitted effect of over 70% in size. The note with it: Nrf2/ARE reporter cell assay, activation. The source says:
Many diseases have some form of oxidative stress injury and ties to inflammation, causing a host of problems for the patient. The antioxidant response element (ARE) plays an important role in alleviating the harmful effects of oxidative stress. The antioxidant response element (ARE) is a transcriptional regulatory element involved in the activation of genes coding for a number of antioxidant proteins and detoxifying enzymes. These enzymes work in concert to protect tissues from oxidative insults and chemical toxicities in human hepatocytes and immune cells. The protective effects of ARE activation are primarily triggered through Nrf2 (NF-E2-related factor) binding to and activating AREs. It is known that Nrf2 controls the production of over 250 antioxidant and detoxification proteins (Hu et al., 2006), thereby protecting tissues by increasing cellular antioxidant content and suppressing inflammatory signaling pathways. The transcription factor Nrf2 is a central link between oxidative chemicals, such as phenolic antioxidants and electrophilic compounds, and the activation of ARE. Nrf2 levels are constitutively low as a consequence of its interaction with Keap1, which targets its degradation (Zipper and Mulcahy, 2002). Electrophiles react with key cysteine residues in Keap1, releasing Nrf2 and allowing its translocation to the nucleus. Once within the nucleus, Nrf2 complexes with coactivators such as p300, and binds to the AREs to induce gene transcription of cytoprotective enzymes, resulting in the prevention of toxicity. Activation of Nrf2 protects tissues by increasing cellular antioxidant content and suppressing inflammatory signaling pathways. Identifying novel and potent Nrf2 activators by using the AREc32 cell line to detect ARE activation by small molecules will lead to the identification and development of probes to study protective pathways in multiple tissues. These specific probes are essential to study the ARE pathway, and eventually to determine whether this pathway does activate genes that could protect against a host of diseases, including cardiovascular diseases, obesity, diabetes, Alzheimer's, and Parkinson's disease.
This project's aim is to identify novel and potent Nrf2 activators by using the AREc32 cell line to detect ARE activation by small molecules, which will lead to the identification and development of probes to study the ARE pathway.
NIH Chemical Genomics Center [NCGC]
NIH Molecular Libraries Probe Centers Network [MLPCN]
Assay Submitter (PI): Curtis Klaassen, University of Kansas Medical Center
Quantification of ARE activation after compound treatment was measured by the Steady-Glo Luciferase (R) assay system (Promega) in AREc32_fluc stable cells. The Steady-Glo reagent acts by cell lysis and generation of a luminescent signal proportional to ARE activation, through the luciferase reporter in the AREc32 stable cell line. AREc32_fluc cells were harvested from T225 flask and resuspended in phenol red free OPTI-MEM medium with 5% FBS. Then 5 microL of 200,000 cells/mL resuspended cells were dispensed into each well of white, solid bottom, 1536-well tissue culture-treated plates using a Multidrop Combi dispenser. After overnight culture at 37 degrees C with 5% CO2, a total of 23 nL of compounds at 5 selected concentrations from the MLSMR/Sytravon or positive control (40 uM stock of CDDO-IM and 2 mM of tBHQ) in DMSO was transferred to each well of the assay plate using a pintool (Kalypsys, San Diego, CA), and the plates were further incubated at 37 degrees C with 5% CO2 for 24 hours. After that, 2 microL of Steady Glo luminescent substrate mix (Promega) was added to each well. The plate was incubated at room temperature for 30 minutes. The plates were measured on a ViewLux plate reader (PerkinElmer) with clear filter.
(Quantitative high-throughput screening tests each substance at several concentrations.)
In the case of `CCCCn1c(O)c(C(=O)/C=C/c2ccc3c(c2)OCO3)c(=O)[nH]c1=O`, the Potency is 9.2 µM (active).

`Fc1cccc(F)c1-c1nc(-c2ccc(Cl)cc2)no1`: the Potency is 3.66 µM (active). The figure for `O=C1c2ccccc2-c2cc3ccccc3cc21` is 4.61 µM (active); for `O=c1[nH]c(=S)[nH]c(O)c1N=Nc1ccc(S(=O)(=O)N2CCc3ccccc32)cc1` it is 16.4 µM (active); for `Cn1c(O)c(N=Nc2ccc(S(=O)(=O)N3CCOCC3)cc2)c(=O)n(C)c1=O` it is 18.4 µM (active).

On to `Cc1cccc(C(=O)Nc2nnc(SCC(=O)NCc3ccco3)s2)c1`, for which the Potency is 8.2 µM (active). The figure for `O=C(Nc1ccc(Cl)c(Cl)c1)c1ccco1` is 4.61 µM (active); for `CCn1c(=O)oc2cc(NC(=O)CCl)ccc21` it is 4.61 µM (active); for `Cc1cc(SCC(=O)N/N=C/c2ccco2)nc2ccccc12` it is 11.6 µM (active).

On to `COc1ccc(Sc2cnn(-c3ccccc3)c(=O)c2Cl)cc1`, for which the Potency was 4.61 µM (active).

As to `O=C(O)c1ccc([N+](=O)[O-])c([N+](=O)[O-])c1`, the Potency was 5.17 µM (active). The figure for `Clc1ccccc1Nc1ncnc(-n2cccc2)n1` is 2.59 µM (active).

As for `O=C(/C=C/c1ccccc1)c1c(O)n(CCc2ccccc2)c(=O)[nH]c1=O`, the Potency was 3.66 µM (active).

Regarding `Cn1c(=O)oc2cc(NC(=O)CCl)ccc21`, the Potency is 4.61 µM (active). The figure for `Clc1cccc(/C=N\Nc2nccs2)c1` is 2.91 µM (active).
